Reference: PubChem BioAssay AID1159580 (chemical genetic matrix, 2015)
Screen size: about 5,500 compounds; about 2,000 (36%) were called active. Not shown: some 18% with an inconclusive outcome. The list shows a part of the results. Unmarked numbers belong to inactive results. No stated cut-off is given here; in the data, active means normalized growth mostly below about 0.91 (no sharp cut-off); inconclusive means no clear call, values can overlap the other calls; inactive means mostly above about 0.92.

Assay: chemical genetic growth profiling, strain panel (AID 1159580);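 further: tested at 20 µM; growth read once vehicle control cultures reached saturation at 30 °C; 1 = growth at the plate median or of vehicle wells; lower values mean less growth of the strain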
Conditions: growth OD

## CC(=O)N1CCN(c2ccc(OCC3CO[C@](Cn4ccnc4)(c4ccc(Cl)cc4Cl)O3)cc2)CC1 (some centres undefined)
S. cerevisiae deletion strains, locus YJL187C, strain SWE1, active compounds read low
  normalized growth: 0.0925 (active)
S. cerevisiae deletion strains, locus YJR043C, strain POL32, active compounds read low
  normalized growth: 0.094 (active)
S. cerevisiae deletion strains, locus YJR066W, strain TOR1, active compounds read low
  normalized growth: 0.0283 (active)
S. cerevisiae deletion strains, locus YJR075W, strain HOC1, active compounds read low
  normalized growth: 0.0852 (active)
S. cerevisiae deletion strains, locus YKL009W, strain mrt4, active compounds read low
  normalized growth: 0.994
S. cerevisiae deletion strains, locus YKL068W, active compounds read low
  normalized growth: 0.931 (active)
S. cerevisiae deletion strains, locus YKL085W, strain MDH1 (second series), active compounds read low
  normalized growth: 0.795 (active)
S. cerevisiae deletion strains, locus YKL085W, strain MDH1, active compounds read low
  normalized growth: 0.795 (active)
S. cerevisiae deletion strains, locus YKL160W, strain elf1, active compounds read low
  normalized growth: 0.104 (active)
S. cerevisiae deletion strains, locus YKL190W, strain CNB1, active compounds read low
  normalized growth: 0.0638 (active)
S. cerevisiae deletion strains, locus YKR001C, strain vps1, active compounds read low
  normalized growth: 0.112 (active)
S. cerevisiae deletion strains, locus YKR026C, strain gcn3, active compounds read low
  normalized growth: 0.168 (active)
S. cerevisiae deletion strains, locus YKR091W, strain srl3, active compounds read low
  normalized growth: 0.108 (active)
S. cerevisiae deletion strains, locus YLL001W, strain dnm1, active compounds read low
  normalized growth: 0.102 (active)
S. cerevisiae deletion strains, locus YLL026W, active compounds read low
  normalized growth: 0.0778 (active)
S. cerevisiae deletion strains, locus YLL041C, strain sdh2, active compounds read low
  normalized growth: 0.0858 (active)
S. cerevisiae deletion strains, locus YLR027C, strain aat2, active compounds read low
  normalized growth: 0.0792 (active)
S. cerevisiae deletion strains, locus YLR039C, strain RIC1, active compounds read low
  normalized growth: 0.444 (active)
S. cerevisiae deletion strains, locus YLR058C, strain SHM2, active compounds read low
  normalized growth: 0.072 (active)
S. cerevisiae deletion strains, locus YLR102C, strain apc9, active compounds read low
  normalized growth: 0.0929 (active)
S. cerevisiae deletion strains, locus YLR113W, strain HOG1, active compounds read low
  normalized growth: 0.16 (active)
S. cerevisiae deletion strains, locus YLR221C, strain rsa3, active compounds read low
  normalized growth: 0.0852 (active)
S. cerevisiae deletion strains, locus YLR258W, strain gsy2, active compounds read low
  normalized growth: 0.0919 (active)
S. cerevisiae deletion strains, locus YLR262C, strain YPT6 (second series), active compounds read low
  normalized growth: 0.314 (active)
S. cerevisiae deletion strains, locus YLR262C, strain YPT6, active compounds read low
  normalized growth: 0.523 (active)
S. cerevisiae deletion strains, locus YLR268W, strain sec22, active compounds read low
  normalized growth: 0.0953 (active)
S. cerevisiae deletion strains, locus YLR320W, strain mms22, active compounds read low
  normalized growth: 0.104 (active)
S. cerevisiae deletion strains, locus YLR330W, strain CHS5, active compounds read low
  normalized growth: 0.0775 (active)
S. cerevisiae deletion strains, locus YLR342W, strain FKS1 (second series), active compounds read low
  normalized growth: 0.0863 (active)
S. cerevisiae deletion strains, locus YLR342W, strain FKS1, active compounds read low
  normalized growth: 0.0875 (active)
S. cerevisiae deletion strains, locus YLR357W, strain rsc2, active compounds read low
  normalized growth: 0.231 (active)
S. cerevisiae deletion strains, locus YLR370C, strain arc18, active compounds read low
  normalized growth: 0.0894 (active)
S. cerevisiae deletion strains, locus YLR371W, strain rom2, active compounds read low
  normalized growth: 0.104 (active)
S. cerevisiae deletion strains, locus YLR384C, strain iki3, active compounds read low
  normalized growth: 0.0857 (active)
S. cerevisiae deletion strains, locus YLR418C, strain cdc73, active compounds read low
  normalized growth: 0.123 (active)
S. cerevisiae deletion strains, locus YML016C, strain PPZ1, active compounds read low
  normalized growth: 0.0722 (active)
S. cerevisiae deletion strains, locus YML032C, strain rad52, active compounds read low
  normalized growth: 0.112 (active)
S. cerevisiae deletion strains, locus YML120C, strain ndi1, active compounds read low
  normalized growth: 0.0823 (active)
S. cerevisiae deletion strains, locus YML124C, strain tub3, active compounds read low
  normalized growth: 0.0927 (active)
S. cerevisiae deletion strains, locus YMR058W, strain fet3, active compounds read low
  normalized growth: 0.0959 (active)
S. cerevisiae deletion strains, locus YMR078C, strain ctf18, active compounds read low
  normalized growth: 0.112 (active)
S. cerevisiae deletion strains, locus YMR125W, strain sto1, active compounds read low
  normalized growth: 0.102 (active)
S. cerevisiae deletion strains, locus YMR129W, active compounds read low
  normalized growth: 0.0847 (active)
S. cerevisiae deletion strains, locus YMR205C, strain PFK2, active compounds read low
  normalized growth: 0.141 (active)
S. cerevisiae deletion strains, locus YMR223W, strain ubp8, active compounds read low
  normalized growth: 0.105 (active)
S. cerevisiae deletion strains, locus YMR231W, strain pep5, active compounds read low
  normalized growth: 0.403 (active)
S. cerevisiae deletion strains, locus YMR263W, strain SAP30, active compounds read low
  normalized growth: 0.157 (active)
S. cerevisiae deletion strains, locus YMR307W, strain GAS1, active compounds read low
  normalized growth: 0.159 (active)
S. cerevisiae deletion strains, locus YNL067W, strain RPL9B, active compounds read low
  normalized growth: 0.0729 (active)
S. cerevisiae deletion strains, locus YNL071W, strain lat1, active compounds read low
  normalized growth: 0.0698 (active)
S. cerevisiae deletion strains, locus YNL183C, strain NPR1, active compounds read low
  normalized growth: 0.0744 (active)
S. cerevisiae deletion strains, locus YNL209W, strain ssb2, active compounds read low
  normalized growth: 0.195 (active)
S. cerevisiae deletion strains, locus YNL233W, strain BNI4, active compounds read low
  normalized growth: 0.0732 (active)
S. cerevisiae deletion strains, locus YNL248C, strain rpa49, active compounds read low
  normalized growth: 0.0896 (active)
S. cerevisiae deletion strains, locus YNL250W, strain rad50, active compounds read low
  normalized growth: 0.896 (active)
S. cerevisiae deletion strains, locus YNL271C, strain bni1, active compounds read low
  normalized growth: 0.906 (active)
S. cerevisiae deletion strains, locus YNL298W, strain CLA4, active compounds read low
  normalized growth: 0.246 (active)
S. cerevisiae deletion strains, locus YNL307C, strain MCK1, active compounds read low
  normalized growth: 0.0791 (active)
S. cerevisiae deletion strains, locus YNL322C, strain KRE1 (second series), active compounds read low
  normalized growth: 0.115 (active)
S. cerevisiae deletion strains, locus YNR049C, strain mso1, active compounds read low
  normalized growth: 0.0955 (active)
S. cerevisiae deletion strains, locus YNR052C, strain pop2, active compounds read low
  normalized growth: 0.144 (active)
S. cerevisiae deletion strains, locus YOL012C, strain htz1
  normalized growth: 0.25
S. cerevisiae deletion strains, locus YOL147C, strain pex11, active compounds read low
  normalized growth: 0.0768 (active)
S. cerevisiae deletion strains, locus YOR001W, strain rrp6, active compounds read low
  normalized growth: 0.0988 (active)
S. cerevisiae deletion strains, locus YOR061W, strain CKA2, active compounds read low
  normalized growth: 0.125 (active)
S. cerevisiae deletion strains, locus YOR069W, strain VPS5, active compounds read low
  normalized growth: 0.0927 (active)
S. cerevisiae deletion strains, locus YOR070C, strain gyp1, active compounds read low
  normalized growth: 0.0793 (active)
S. cerevisiae deletion strains, locus YOR080W, strain dia2, active compounds read low
  normalized growth: 0.096 (active)
S. cerevisiae deletion strains, locus YOR083W, strain WHI5, active compounds read low
  normalized growth: 0.136 (active)
S. cerevisiae deletion strains, locus YOR106W, strain vam3, active compounds read low
  normalized growth: 0.116 (active)
S. cerevisiae deletion strains, locus YOR136W, strain idh2, active compounds read low
  normalized growth: 0.112 (active)
S. cerevisiae deletion strains, locus YOR144C, strain elg1, active compounds read low
  normalized growth: 0.0877 (active)
S. cerevisiae deletion strains, locus YOR184W, strain ser1, active compounds read low
  normalized growth: 0.0917 (active)
S. cerevisiae deletion strains, locus YOR231W, strain MKK1, active compounds read low
  normalized growth: 0.157 (active)
S. cerevisiae deletion strains, locus YOR265W, strain rbl2, active compounds read low
  normalized growth: 0.0927 (active)
S. cerevisiae deletion strains, locus YOR270C, strain vph1, active compounds read low
  normalized growth: 0.112 (active)
S. cerevisiae deletion strains, locus YOR290C, strain snf2, active compounds read low
  normalized growth: 0.0982 (active)
S. cerevisiae deletion strains, locus YOR316C, strain cot1, active compounds read low
  normalized growth: 0.0844 (active)
S. cerevisiae deletion strains, locus YPL051W, strain arl3, active compounds read low
  normalized growth: 0.141 (active)
S. cerevisiae deletion strains, locus YPL078C, strain atp4, active compounds read low
  normalized growth: 0.0953 (active)
S. cerevisiae deletion strains, locus YPL106C, strain sse1, active compounds read low
  normalized growth: 0.137 (active)
S. cerevisiae deletion strains, locus YPL240C, strain hsp82, active compounds read low
  normalized growth: 0.09 (active)
S. cerevisiae deletion strains, locus YPL256C, strain CLN2, active compounds read low
  normalized growth: 0.182 (active)
S. cerevisiae deletion strains, locus YPR119W, strain clb2, active compounds read low
  normalized growth: 0.105 (active)
S. cerevisiae deletion strains, locus YPR141C, strain kar3, active compounds read low
  normalized growth: 0.971
S. cerevisiae deletion strains, locus YPR163C, strain tif3, active compounds read low
  normalized growth: 0.105 (active)
S. cerevisiae deletion strains, locus YPR167C, strain met16, active compounds read low
  normalized growth: 0.1 (active)
S. cerevisiae deletion strains, strain wtn01, active compounds read low
  normalized growth: 0.0951 (active)
S. cerevisiae strains, strain wild type, active compounds read low
  normalized growth: 0.0668 (active)
